# Screening results from PubChem BioAssay.
# TIM10 inh: growth inhibitors of isogenic TIM10 control yeast, primary screen, counter-screen for tim10-1 yeast inhibitor project, luminescence, uHTS; S. cerevisiae TIM10 strain growth, BacTiter-Glo luminescence, 24 h; inhibition, % at 10 µM; 330,000 compounds, 1.4% hits; AID 463195, 2010;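 active = inhibition of 40% or more at the single tested concentration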;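 note: wild-type TIM10 isogenic control strain grown at permissive 25 °C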
# tim23-1 inh: growth inhibitors of tim23-1 mutant yeast, primary screen, luminescence, uHTS; S. cerevisiae tim23-1 growth, BacTiter-Glo luminescence, 24 h; inhibition, % at 20 µM; 330,000 compounds, 1.3% hits;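 active = growth inhibition of the mutant yeast at or above 50%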;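 note: temperature-sensitive mutant grown at 25 °C; plate controls were DMSO-treated mutant yeast for no effect and medium wells lacking yeast for full effect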
# Rce1 inhib: yeast Rce1p protease inhibitors, primary screen, biochemical, fluorescence, cell-free homogeneous; calls only; yeast membranes, quenched prenylated peptide cleavage fluorescence; AID 2563, 2010; 290,000 compounds, 0.27% hits;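 active = fall in fluorescence gain of 50% or more versus controls, with final raw signal at or below 3038400; inconclusive = same 50% fall but final raw signal above 3038400; inactive = fall in fluorescence gain under 50%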;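 note: plate controls were neutral control wells for no effect and wells lacking membranes for full effect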
# Target sequence (Q03530 whole entry, looked up): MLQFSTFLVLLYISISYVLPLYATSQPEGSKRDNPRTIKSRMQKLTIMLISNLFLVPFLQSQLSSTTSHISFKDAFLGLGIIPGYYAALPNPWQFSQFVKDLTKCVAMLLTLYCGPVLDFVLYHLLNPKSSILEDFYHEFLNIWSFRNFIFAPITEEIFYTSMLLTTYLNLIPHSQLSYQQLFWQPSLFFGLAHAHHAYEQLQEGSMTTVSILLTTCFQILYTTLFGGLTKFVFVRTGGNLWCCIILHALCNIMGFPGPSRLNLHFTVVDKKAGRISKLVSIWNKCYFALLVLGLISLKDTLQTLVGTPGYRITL
# tim10-1 inh: growth inhibitors of tim10-1 mutant yeast, primary screen, luminescence, uHTS; 330,000 compounds, 2.2% hits; S. cerevisiae tim10-1 ts strain growth, BacTiter-Glo, 24 h; inhibition, % at 20 µM;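 active = inhibition of at least 40%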;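 note: mutant grown at 25 °C; 0% = DMSO wells with yeast and 100% = wells holding no yeast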
# PfHsp90 set2: growth inhibition of PfHsp90-expressing yeast, primary screen, antimalarial PfHsp90 inhibitor project, S. cerevisiae, BacTiter-Glo luminescence, single point, set 2. inhibition, % at 9.4 µM. BacTiter-Glo ATP, 48 h; yeast lacking PDR1 and PDR3 efflux regulators. 310,000 compounds, 0.32% hits;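 active = every replicate shows inhibition above about 80%, whatever the replicate mean, limit read from the data; inconclusive = mean inhibition reaches the set limit but some replicate falls short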;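 note: 0% = DMSO neutral controls and 100% = 20 µM radicicol positive controls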
# tim10-1 confirm: growth inhibitors of tim10-1 mutant yeast, confirmation, single concentration, luminescence, S. cerevisiae. shares compounds with tim10-1 inh. S. cerevisiae tim10-1 ts strain growth, BacTiter-Glo, 24 h. inhibition, % at 20 µM. 7,400 compounds, 56% hits;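 active = inhibition of yeast growth at or above a set limit in either of two repeat tests at 20 µM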;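 note: tim10-1 mutant grown at permissive 25 °C to find synthetic lethal compounds; 0% = DMSO yeast wells and 100% = medium wells without yeast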
# The depositor's hits bear a star; i = inactive; ? = inconclusive; nt = no result given. An excerpt weighted towards active compounds, which were near 3.7% of everything screened.
SMILES,TIM10 inh,tim23-1 inh,Rce1 inhib,tim10-1 inh,PfHsp90 set2,tim10-1 confirm
COc1ccc(C(=O)c2nc3c(n2O)CCCCC3)cc1,1,16,i,13,-48,nt
COc1ccc(S(=O)(=O)n2oc(=O)cc2-c2ccccc2)cc1,14,14,i,43*,-17,20
O=C(Nc1nc(-c2ccco2)c(-c2ccco2)s1)c1ccc(F)cc1F,16,25,nt,40*,12,43*
O=C(Nc1ccccc1C(=O)N/N=C/c1ccco1)c1ccccc1,12,24,i,41*,18,26
CCc1ccc(C2CC(c3ccc(Cl)cc3)=NNC2=O)cc1 (configuration not stated),9,32,i,31,nt,nt
O=C1CN(C(=O)COC(=O)c2cccc(OCc3ccccc3)c2)c2ccccc2N1,11,-2,i,15,30,nt
CC(C)c1ccc(-c2cc(C(=O)N3N=C(C(F)F)CC3(O)C(F)F)c3ccccc3n2)cc1 (configuration not stated),25,37,i,41*,111*,27
O/N=C/c1cc2ccccc2n1Cc1ccccc1F,-9,6,i,2,-5,nt
CCOC(=O)Nc1nc(-c2ccc(Cl)cc2Cl)cs1,36,41,i,40*,-7,17
CCCCCCCCNC(=O)/C(C#N)=C/c1ccc(SC)cc1,29,44,i,50*,4,38*
COC(=O)c1c(NC(=O)Cn2cnc([N+](=O)[O-])n2)sc2c1CCC(C)C2 (configuration not stated),32,44,i,50*,-37,28
Cc1cc(OC(=O)c2cccc(Br)c2)c([N+](=O)[O-])c(=O)[nH]1,7,4,i,46*,-4,-8
CCOC(=O)C1=C(CSc2nc(C)ccc2C#N)OC(N)=C(C#N)C1c1cccc(OC)c1OC (configuration not stated),39,25,i,45*,-13,45*
COc1ccc(-c2cc(-c3ccccc3)n3ncnc3n2)cc1,31,31,i,49*,2,22
Cc1ccc(C(=O)C(C)N2C(=O)NC(C)(c3ccccc3)C2=O)cc1 (configuration not stated),10,11,i,-1,-5,nt
CCOc1ccc(/C=C2\SC(=S)NC2=O)cc1OC,22,24,i,29,-43,nt
Fc1c(F)c(C(F)(F)F)c(F)c(F)c1N/N=C\c1cccs1,37,43,i,47*,-39,69*
COc1ccccc1CNC(=O)C(NC(=O)c1ccccc1)C(C)C (configuration not stated),12,4,i,11,-7,nt
O=C(CN1CCN(S(=O)(=O)c2ccc(Br)cc2)CC1)Nc1ccc2c(c1)OCCO2,-20,16,i,7,-5,nt
COc1ccc(/C=C2\N=C(SC)N(c3ccccc3OC)C2=O)cc1,-2,27,i,7,-28,nt
Cc1ccccc1NC(=O)c1ccc([N+](=O)[O-])o1,37,39,i,51*,13,42*
CC(=O)Cc1cc(O)c2ccccc2c1OC(=O)c1ccccc1,27,48,nt,43*,-18,38*
Cc1nn(-c2ccccc2)c2c1C(O)n1c(nc3ccccc31)S2 (configuration not stated),25,38,i,41*,0,-5
COc1cc(/C=N/N=C2/C(=O)Nc3ccccc32)cc(OC)c1O,36,43,i,44*,-2,52*
O=Cc1ccccc1Oc1nc(N2CCOCC2)nc(N2CCOCC2)n1,33,47,i,45*,6,41*
SMILES,TIM10 inh,tim23-1 inh,Rce1 inhib,tim10-1 inh,PfHsp90 set2,tim10-1 confirm
N=C1C(c2nc3ccccc3c(=O)[nH]2)=C(O)CN1CCc1ccccc1,12,9,i,41*,8,-14
CCOc1ccc(N2C(=O)CC(NCCNc3ccc([N+](=O)[O-])cn3)C2=O)cc1 (configuration not stated),6,12,i,53*,-3,28*
CSC1=C(C#N)C(c2ccccc2Cl)C2=C(N1)c1ccccc1C2=O (configuration not stated),30,47,i,46*,9,28
O=C(CNC(=O)c1ccccc1)N=Nc1c(O)[nH]c2ccc(Br)cc12,-7,-11,i,2,-16,nt
COc1ccc(NCc2nnc(SCC(=O)NCc3ccccc3)n2-c2ccccc2OC)cc1,-5,12,i,18,10,nt
COc1ccc(-c2cc(C(=O)N3CCN(c4ccccc4OC)CC3)no2)cc1,25,34,nt,26,39,nt
OCC[C@H]1C[C@H](O)[C@@H](O)[C@@]2(CCCc3ccccc3O2)O1,3,-2,nt,-22,-8,nt
O=C1NCCOC(=O)[C@H](Cc2ccc(F)cc2)C/C=C\C[C@@H]1CC(=O)N(CCO)Cc1ccccc1,4,0,nt,-8,-5,nt
O=C(c1ccc(-c2nnc(-c3ccccc3)o2)cc1)N1CCCCCC1,11,6,i,45*,8,33*
COc1ccccc1NC(=O)CSc1nnc(NC(=O)C2CCC2)s1,-6,0,i,12,-16,nt
Fc1cc(F)cc(Nc2nc(Cl)nc(NC3CCCC3)n2)c1,-9,35,nt,45*,-25,19*
CCOc1ccc(OCC)c(-c2c(=O)n(OCc3ccc(C(C)(C)C)cc3)c3ccccc3[n+]2[O-])c1,12,9,i,18,-8,nt
CC(=O)Oc1ccc2nc(CN3C(=O)c4ccc([N+](=O)[O-])cc4C3=O)oc(=O)c2c1,8,1,i,4,3,nt
C/C(=N\Nc1ccc2nncn2n1)c1ccc(Cl)s1,17,-12,i,9,nt,nt
Cc1cc(C)n(-c2nnc(NC34CC5CC(CC(C5)C3)C4)nn2)n1,29,47,i,57*,-45,42*
CN(C)c1ccc(/C=C(\C#N)c2ccccn2)cc1,30,33,i,29,20,nt
O=C(c1ccc2ncsc2c1)N1CCN(c2cccc(C(F)(F)F)c2)CC1,38,50,nt,58*,-11,39*
O=C(NNC(=S)Nc1cccc(Cl)c1)c1ccccc1,15,3,i,-7,-21,nt
COCCn1c(=S)[nH]c2cc(C(=O)N3CC(C)CC(C)C3)ccc2c1=O (configuration not stated),-33,-8,i,41*,-28,-62
Cc1cc(C)n2nc(C(=O)OCC(=O)NNC(=O)c3ccccc3)nc2n1,10,6,nt,-3,3,nt
Cc1ccc(Cl)c(OCC(=O)Nc2ccc(S(=O)(=O)NC3=NCCCCC3)cc2)c1,-3,-3,i,-7,-11,nt
CCOc1ccccc1N(CC(=O)NC1CCCCC1)C(=O)CCC(=O)Nc1cc(C)ccn1,-3,18,i,7,2,nt
